From PMC5540273 (PLoS ONE, 2017)

Tests used:
Details in all cases: concentration: 1 μM, replicates: in singlicate; n = 1
SNARK = system: T1, SNARK
T1 construct: gene NUAK2

SNRK = system: SNRK
SRC = system: SRC
SRMS = system: SRMS
SRPK1 = system: SRPK1
SRPK2 = system: SRPK2
SRPK3 = system: SRPK3
STK16 = system: STK16
STK33 = system: STK33
STK35 = system: STK35
STK36 = system: STK36
STK39 = system: STK39
SYK = system: SYK
SgK110 = system: SgK110
TAK1 = system: T2, TAK1
T2 construct: gene MAP3K7

TAOK1 = system: TAOK1
TAOK2 = system: TAOK2
TAOK3 = system: TAOK3
TBK1 = system: TBK1
TEC = system: TEC
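Further: KINOMEscan kinase panel screen.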

SMILES	%Inh (SNARK) [%]	%Inh (SNRK) [%]	%Inh (SRC) [%]	%Inh (SRMS) [%]	%Inh (SRPK1) [%]	%Inh (SRPK2) [%]	%Inh (SRPK3) [%]	%Inh (STK16) [%]	%Inh (STK33) [%]	%Inh (STK35) [%]	%Inh (STK36) [%]	%Inh (STK39) [%]	%Inh (SYK) [%]	%Inh (SgK110) [%]	%Inh (TAK1) [%]	%Inh (TAOK1) [%]	%Inh (TAOK2) [%]	%Inh (TAOK3) [%]	%Inh (TBK1) [%]	%Inh (TEC) [%]
Cc1cccc(Nc2nc(NCCN)ncc2C(N)=O)c1 [GSK1292139]	73	0	40	0	56	18	0	30	73	34	0	14	97	91.1	83	15	66	9	28	40
Cc1ccccc1CC(=O)N1CCc2cc(-c3cn(C)c4ncnc(N)c34)ccc21 [GSK2603346]	34	0	15	0	18	0	0	2	3	2	0	13	0	0	6	0	0	0	5	0
CN(C)CCOc1ccc(-c2cc(-c3ccc(Cl)c(O)c3)c(-c3ccncc3)[nH]2)cc1.Cl.Cl [SB-684387]	9	9	92.2	3	0	30	0	14	0	0	63	33	2	0	32	0	1	0	28	0
CC(C)NCC(Cc1ccccc1)NC(=O)c1cc(Br)c(-c2ccnc3[nH]ccc23)s1.Cl.Cl (stereo not drawn) [GSK1383281]	89	0	0	0	43	0	0	46	96.6	0	0	0	0	73	0	41	0	0	20	0
COc1ccc(C2=C(Nc3cccc(O)c3)C(=O)NC2=O)cc1 [SB-390766]	0	0	0	0	49	0	0	34	100	0	100	34	0	100	0	0	1	0	0	14
Cc1ccc(Nc2ccnc(Nc3ccc(C)c(F)c3)n2)cc1O.Cl [GW582868]	0	0	86	0	34	7	17	11	0	99.5	7	18	56	0	0	0	0	0	16	7
O=C(Nc1n[nH]c2nc(-c3ccccc3)ccc12)C1CC1 [SB-708999]	56	0	0	0	22	23	7	16	0	1	8	0	0	0	0	40	0	7	8	0
Cc1ccc(O)cc1Nc1ccnc2cc(-c3ccc(CN4CCCCC4)o3)ccc12 [GW557777]	11	0	100	23	32	0	15	22	61	0	0	0	69	0	35	0	0	0	0	21
Cc1nn2c(=O)cc(N3CCO[C@H](C)C3)nc2n1Cc1cccc(Cl)c1Cl [GSK2373693]	0	0	19	0	40	0	0	59	0	1	0	5	19	0	0	0	0	3	0	2
